Tests used:
ETS1 [1] = target: T1, ETS1 (UniProt P14921); assay: ETS1 binding intensity (PBM fluorescence), ETS1 alone (arbitrary fluorescence units); higher = stronger binding; conditions: ETS1 concentration 1 nM; RUNX1 concentration 0 nM
T1 sequence: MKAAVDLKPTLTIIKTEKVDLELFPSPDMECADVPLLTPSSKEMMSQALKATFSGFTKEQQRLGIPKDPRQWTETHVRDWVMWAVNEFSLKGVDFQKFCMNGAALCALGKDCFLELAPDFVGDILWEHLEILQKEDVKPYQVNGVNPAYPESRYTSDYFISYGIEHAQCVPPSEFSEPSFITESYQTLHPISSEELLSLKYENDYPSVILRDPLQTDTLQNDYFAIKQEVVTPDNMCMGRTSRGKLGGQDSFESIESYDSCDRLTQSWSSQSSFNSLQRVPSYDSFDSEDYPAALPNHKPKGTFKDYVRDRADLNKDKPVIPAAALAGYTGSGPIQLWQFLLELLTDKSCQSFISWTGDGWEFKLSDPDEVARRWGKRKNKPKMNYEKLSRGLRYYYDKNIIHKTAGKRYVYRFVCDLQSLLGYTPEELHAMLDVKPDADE

ETS1 [2] = target: T1, ETS1; assay: ETS1 binding intensity (PBM fluorescence) in presence of RUNX1, normalised to ETS1-only experiment (arbitrary fluorescence units); higher = stronger binding; conditions: ETS1 concentration 1 nM; RUNX1 concentration 25 nM

Sequence	ETS1 binding intensity (ETS1 [1])	ETS1 binding intensity (ETS1 [2])
CAGGCCTGTGATTTCCTCTGAGTGGTTTTCTTGGCC	465	401
ACAGCATTTCCTGGTGGCCAGATATCTGAGGTTTCA	426	539
TGGCTTGAGCTCAGGAAGTTGTGGCTGCAGTAAGCT	1470	1970
CCCGGACCGTTTCCGTGCTGTGGTCCCGGGTTCTGG	443	412
CCCTTTTCCTTCCGGCCTGTGCGGCTTATAAGATCT	736	1090
GGGCCCCCGGAAAGAGCTTTGACCGCTCGAGCCTGC	456	489
TGTTGGCTGTCCTCCGGAAACCCGCGCCTGGGTCGC	1820	1930
CGAGCTCGCAAGAGGAAACCGCGGCGCGGAGGCAGC	681	1130
TGCTGTTTCCTCTGCTGCCGAAGCGGTTTCTTCCAC	443	400
GAGGTTGGGAAGTTCTTCCTTTGGTCTGACCACAGT	453	596
AGACCCGGACCGGAACCTTGGCGCGGTGACGCTAGT	1050	975
GTCCTCCAGGAAGCCCGCGCTAACCACCGTGCCTTT	420	688
CTGGAAACCATTTCCTTTGTGGCCATGAAACAATGG	594	601
GGAAAGCGGAAGAAAAAAGCAAGATGGGACCGCAAG	445	928
AGGCGAAGGATGACTTCCTGCGGCACTACACAGTGT	610	656
AGATGGTGTGGCCGGATGGGGACCACATTGAAGAGA	1090	1240
CGTAGCGAGGAGCGGAAAACGCGGTAACCAAGGCGG	732	1050
TAGTCCGCTACAGGAAGGTGGTCATCCTCGGATACC	1110	1170
TTCAAAGGAGTCCAAGGAAGTGGTTTAACAGCGATG	843	1400
GCTGTTTCCTGCTGATAAAAACACCCCACAACTTCA	449	510
GACTGAGATTTCCTGCCAGCAACCACATGGCTTGTC	512	577
GGTTGTGGAGTAGGATGTGGTGTCTAGCTTTCAGCA	588	568

From the supplement of paper PMC10681739
